About 83,000 compounds went through this panel and 20% of them were active in at least one assay; those are over-represented in the sample as a whole.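 Values shown are percent growth following 48 h exposure of cells in 96-well plates to a single concentration of compound; below 10 was considered active.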 Active and inactive are the calls of the source.
tested on: HL-60(TB) leukemia; experiment: NCI-60 one-dose screen, 48 h (100 = growth as untreated, 0 = no growth, -100 = all killed); settings: 10 µM unless noted

Question: Which growth does the source give for COc1cc(/C=N/NC(=O)c2ccc(OCc3nc4ccc(C)cc4[nH]3)cc2)cc(OC)c1OC here?
Answer: 33.5% (inactive)

Question: With O=c1[nH]c2ccccc2cc1CSc1ccccc1Nc1nccc(-c2ccc3c(c2)OCO3)n1 as the compound, how does the growth read?
Answer: 98% (inactive)

Question: How did the growth turn out when CC(C)c1ccc2c(N)c(C(=O)Nc3ccc(C(F)(F)F)cn3)sc2n1 was run?
Answer: 46.8% (inactive)

Question: With O=C(NN1C(=O)/C(=C/C=C/c2ccc([N+](=O)[O-])o2)SC1=S)c1ccc(O)cc1 as the compound, how does the growth read?
Answer: -41.8% (active)

Question: How did the growth turn out when CSc1ccccc1NC(=O)c1ccc2nnn(/C(C#N)=C/c3ccccn3)c2c1 was run?
Answer: -31.5% (active)

Question: With C#CCOc1cc(N(CC)CC)ccc1C(C(=O)NC(C)(C)C)N(C(=O)C1CCc2cc(F)ccc2O1)c1ccccc1Br (configuration not stated) as the compound, how does the growth read?
Answer: 21.7% (inactive)

Question: For N/C(=N\c1nc2ccc([N+](=O)[O-])cc2s1)NC(=O)Nc1ccccc1Cl, which growth is on record?
Answer: 67.3% (inactive)

Question: With CC1=C(C(=O)Nc2ccccc2)C(c2cccc(Cl)c2Cl)n2c(nc3ccccc32)N1 (configuration not stated) as the compound, how does the growth read?
Answer: 9.78% (active)

Question: Which growth does the source give for O=C1NC(=NC2CCCCCC2)N/C1=C\c1ccc2ncoc2c1 here?
Answer: 30.1% (inactive)

Question: For Cn1cc(-c2nnc(N)nc2-c2c[nH]c3ccccc23)c2cc(Br)cnc21, which growth is on record?
Answer: 13.6% (inactive)

Question: COC(=O)CSC1=C(C)C(=O)C(OC)=C(OC)C1=O was tested. Which growth did it give?
Answer: 45.9% (inactive)

Question: For COc1cc2cc(C(=O)N3C[C@@H](CCl)c4c3cc(OC(=O)N(C)CCSSCCN3CCOCC3)c3ccccc43)[nH]c2c(OC)c1OC, which growth is on record?
Answer: -39.6% (active)

Question: How did the growth turn out when COc1cc(-c2cc(-c3cccc(OCC(=O)O)c3)[nH]c(=O)c2C#N)cc(OC)c1OC was run?
Answer: 80.6% (inactive)

Question: With CN1CCO/C1=C(/NC(=O)c1ccc(Cl)cc1)[P+](c1ccccc1)(c1ccccc1)c1ccccc1 as the compound, how does the growth read?
Answer: 54.7% (inactive)

Question: How did the growth turn out when CC1=C(c2cc(-c3ccc(Cl)cc3)c(C#N)c(N)n2)C(c2ccccc2)NC(=S)N1 (configuration not stated) was run?
Answer: 5.3% (active)

Question: With Cc1ccc(CSc2nc(Cl)c(C#N)c(-c3ccc(F)cc3)n2)cc1 as the compound, how does the growth read?
Answer: 42% (inactive)

Question: Which growth does the source give for N#Cc1c(NC(=O)N2CCOCC2)n(-c2ccc(OC(F)(F)F)cc2)c2cc(F)ccc12 here?
Answer: 91.2% (inactive)

Question: For CCOC(=O)/C=C/c1cccc2c1C(=O)NC(C)(c1cc3cc(Cl)ccc3oc1=O)N2 (configuration not stated), which growth is on record?
Answer: 2.37% (active)

Question: How did the growth turn out when Cc1nn(-c2ccccc2)c2nc(C)n(C(=O)N/N=C/c3cccc([N+](=O)[O-])c3)c(=O)c12 was run?
Answer: 74% (inactive)

Question: With CSc1nc(-c2cccc(C)c2)c2cc(-c3ccccc3)n(C)c2n1 as the compound, how does the growth read?
Answer: -15.8% (active)

Question: Which growth does the source give for Nc1nc(-c2ccccc2)c(N=Nc2ccc(Cl)cc2Cl)s1 here?
Answer: -31.7% (active)

Question: O=C(/C=C/Nc1ccccc1)c1ccc2c(c1)Nc1ccccc1S2 was tested. Which growth did it give?
Answer: 90.9% (inactive)

Question: With C=CCSc1nnc(-c2ccc(-c3nc4ccc(Cl)cc4[nH]3)cc2)o1 as the compound, how does the growth read?
Answer: 29.8% (inactive)

Question: [2H]C([2H])([2H])Oc1ccc2ncc(C#Cc3cncc(C(=O)Nc4ccc(CN5CCN(C)CC5)c(C(F)(F)F)c4)c3)n2n1 was tested. Which growth did it give?
Answer: -60.4% (active)

Question: With ClC(Cn1ncc2c(Nc3cccc(Br)c3)nc(SCCN3CCOCC3)nc21)c1ccc(Br)cc1 (configuration not stated) as the compound, how does the growth read?
Answer: -31.9% (active)

Question: With CCN(CC)c1ccnc(CNCCSC(c2ccccc2)(c2ccccc2)c2ccc(C)cc2)c1 as the compound, how does the growth read?
Answer: -52.3% (active)

Question: How did the growth turn out when CN1C(=O)N(C)C2SC(N/N=C/c3cccs3)=NC21 (configuration not stated) was run?
Answer: -19.5% (active)

Question: O=CNc1ccc(-n2cnc3cc(-c4ccc(O)cc4)ccc32)cc1 was tested. Which growth did it give?
Answer: 64.2% (inactive)

Question: How did the growth turn out when COc1ccc(NC(=O)Cn2c3c(sc2=O)[C@H]2[C@@H](O)[C@@H](O)[C@H](O)[C@@H]2CS3)cc1 was run?
Answer: 98.1% (inactive)

Question: For O=c1nc(-c2ccccc2)cc(-c2cc3ccccc3nc2Cl)[nH]1, which growth is on record?
Answer: -34.7% (active)

Question: With COc1ccc(C(=O)NC(=S)N2CCN(c3ncnc4c3cnn4-c3ccccc3)CC2)cc1 as the compound, how does the growth read?
Answer: 80.5% (inactive)

Question: COc1ccc(NC(=O)N/N=C/c2c[nH]c3ccccc23)cc1 was tested. Which growth did it give?
Answer: 1.79% (active)

Question: Which growth does the source give for COc1cc(/C=C/C(=O)c2cc(OC)c(OC)c(OC)c2)ccc1Oc1nc(Nc2ccc(F)cc2)nc(N(C)C)n1 here?
Answer: -7.15% (active)

Question: With O=c1[nH]c(=O)c2c(-c3cc4ccccc4oc3=O)ccnc2[nH]1 as the compound, how does the growth read?
Answer: 106% (inactive)

Question: CS(=O)(=O)c1ccc(-n2nc(C(=O)NCc3ccccc3)cc2-c2ccc(Cl)cc2)cc1 was tested. Which growth did it give?
Answer: 83% (inactive)

Question: CC(=O)c1cc(C(=O)c2ccc3c(c2)NC(=O)CO3)n2ccc3ccccc3c12 was tested. Which growth did it give?
Answer: 94.7% (inactive)

Question: How did the growth turn out when O=C1/C(=C/c2cccc3c2OCO3)Cc2c(F)cc(Br)cc21 was run?
Answer: 97.8% (inactive)
